SMILES strings stand for the structures. Results filed as inconclusive are left out. The source made the active and inactive calls. Unless noted, calls come from the whole dose curve; as a rule, active = well fitted curve in the direction sought with a large enough effect in the repeat runs; inconclusive = weak or mixed curves; inactive = no such curve, though single readings can be large; an effect the other way counts as inactive or inconclusive.

Test [1] in a line: qHTS assay to identify small molecule antagonists of the thyroid receptor (TR) signaling pathway - cell viability counter screen (AID 743064). Note: nearly all actives have a fitted effect of over 50% in size. Note: potency is the fitted concentration of half-maximal effect. The method in brief:
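GH3.TRE-Luc rat pituitary cells carrying a TRE-luciferase reporter were treated with compound plus 1 nM T3 (final) for 23.5 h at 37 °C. Viability was then read in the same wells by CellTiter-Fluor fluorescence after a further 30 min.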

A short description of test [2]: qHTS assay to identify small molecule antagonists of the thyroid receptor (TR) signaling pathway (AID 743065). Note: nearly all actives have a fitted effect of over 55% in size. Note: potency is the fitted concentration of half-maximal effect. A digest of the protocol: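 GH3.TRE-Luc rat pituitary cells carrying two TR response elements driving luciferase were plated for 4 h, given compound plus 1 nM T3 (final), and incubated 23.5 h at 37 C. ONE-Glo luminescence measured reporter inhibition; CellTiter-Fluor fluorescence tracked cytotoxicity.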

Test [3] relates to thyroid hormone receptor (rat, GH3 cells). Put plainly: qHTS assay to identify small molecule agonists of the thyroid receptor (TR) signaling pathway (AID 743066; calls by dose curve). Background: In qHTS, concentration-response curves come from the screen itself.
The target of test [4] is Estrogen receptor (Homo sapiens) (UniProt P03372). Description: qHTS assay to identify small molecule antagonists of the estrogen receptor alpha (ER-alpha) signaling pathway (AID 743069; active = well fitted curve in the direction sought with a large enough effect in the signal ratio in the repeat runs, not every such curve was filed as active; the % refers to the signal ratio). The method in brief:
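A 17beta-estradiol challenge was applied right after compound transfer to ER-alpha-UAS-bla HEK293 cells previously kept in charcoal-stripped serum. Plates stood 18 hr at 37C and 5% CO2; fluorescence was read following 2 hr FRET substrate loading at room temperature.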

Test [5] in a line: qHTS assay to identify small molecule antagonists of the estrogen receptor alpha (ER-alpha) signaling pathway - cell viability counter screen (AID 743074; calls by dose curve;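 note: HEK293 cells carrying ER-alpha-UAS-bla reporter stimulated with 17beta-estradiol; nearly all actives have a fitted effect of over 45% in size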).
In test [6] the target is Estrogen receptor (Homo sapiens) (UniProt P03372). Description: qHTS assay to identify small molecule agonists of the estrogen receptor alpha (ER-alpha) signaling pathway (AID 743075; calls by dose curve;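 note: HEK293 GripTite cells with ER-alpha and UAS-driven beta-lactamase reporter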).
Sequence of Estrogen receptor (Homo sapiens) (P03372 whole entry, looked up): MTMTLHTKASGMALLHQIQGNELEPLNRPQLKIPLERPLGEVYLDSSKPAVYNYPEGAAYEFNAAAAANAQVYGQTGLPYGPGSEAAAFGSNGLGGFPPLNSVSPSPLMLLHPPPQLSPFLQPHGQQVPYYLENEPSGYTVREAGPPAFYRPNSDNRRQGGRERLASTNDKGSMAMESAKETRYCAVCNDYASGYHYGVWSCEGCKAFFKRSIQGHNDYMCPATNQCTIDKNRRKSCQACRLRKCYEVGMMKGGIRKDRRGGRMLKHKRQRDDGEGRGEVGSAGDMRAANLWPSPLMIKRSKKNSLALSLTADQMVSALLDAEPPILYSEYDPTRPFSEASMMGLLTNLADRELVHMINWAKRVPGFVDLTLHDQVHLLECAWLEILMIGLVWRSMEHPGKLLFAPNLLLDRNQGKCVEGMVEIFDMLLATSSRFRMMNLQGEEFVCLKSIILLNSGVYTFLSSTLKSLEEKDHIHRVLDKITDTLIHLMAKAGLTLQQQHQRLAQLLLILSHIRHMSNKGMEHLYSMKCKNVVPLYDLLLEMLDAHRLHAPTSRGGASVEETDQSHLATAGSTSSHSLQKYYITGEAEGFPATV
For test [7] the target is unchanged. Description: qHTS assay to identify small molecule agonists of the estrogen receptor alpha (ER-alpha) signaling pathway using the BG1 cell line (AID 743079). Note: nearly all actives have a fitted effect of over 20% in size. Note: potency is the fitted concentration of half-maximal effect. Conditions: BG1Luc4E2 cells, ERE-luciferase agonist, 22 h; activation: at 70.3 µM (top of the series).
A short description of test [8]: qHTS assay to identify small molecule antagonists of the estrogen receptor alpha (ER-alpha) signaling pathway using the BG1 cell line (AID 743080; calls by dose curve;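 note: BG1 cells stimulated with 17beta-estradiol alongside compound; nearly all actives have a fitted effect of over 25% in size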). A digest of the protocol:
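Seeding, 24 h rest, compound transfer from DMSO, 17beta-estradiol addition, 21.5 h incubation, CellTiter-Fluor (30 min, 37 C), then ONE-Glo (30 min, room temperature): this sequence was run on BG1-Luc-4E2 reporter cells.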

The nature of test [9]: qHTS assay to identify small molecule antagonists of the estrogen receptor alpha (ER-alpha) signaling pathway using the BG1 cell line - cell viability counter screen (AID 743081).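 Note: compound given together with 17beta-estradiol as the ER stimulus; nearly all actives have a fitted effect of over 45% in size.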
The target of the next test is Aromatase (Homo sapiens) (UniProt P11511). Put plainly: qHTS assay to identify aromatase inhibitors (AID 743083). Note: nearly all actives have a fitted effect of over 55% in size.
Sequence of Aromatase (Homo sapiens) (P11511 whole entry, looked up): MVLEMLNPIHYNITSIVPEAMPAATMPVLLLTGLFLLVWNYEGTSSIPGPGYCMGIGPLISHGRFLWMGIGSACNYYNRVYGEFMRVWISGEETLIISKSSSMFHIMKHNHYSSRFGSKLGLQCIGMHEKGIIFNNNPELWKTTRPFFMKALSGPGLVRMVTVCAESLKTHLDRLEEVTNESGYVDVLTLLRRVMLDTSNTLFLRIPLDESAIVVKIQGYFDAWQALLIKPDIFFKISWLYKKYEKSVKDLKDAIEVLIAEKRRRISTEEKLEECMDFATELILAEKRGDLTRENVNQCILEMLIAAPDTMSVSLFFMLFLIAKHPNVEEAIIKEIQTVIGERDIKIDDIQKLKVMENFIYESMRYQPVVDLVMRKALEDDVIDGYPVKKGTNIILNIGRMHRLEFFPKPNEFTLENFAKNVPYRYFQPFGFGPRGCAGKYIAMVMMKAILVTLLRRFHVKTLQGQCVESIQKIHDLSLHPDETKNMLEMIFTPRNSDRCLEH

`C[N@+]12CCCC[C@@H]1CCC(=C(c1cccs1)c1cccs1)C2`: the Potency entry in [1], in test [2], in [3], in [4], in test [5] and in [6] was “inactive” in each case. The Potency entry (in test [7]; in [8]; in test [9]; with Aromatase (Homo sapiens)) was “inactive” throughout.
As for `O=C(Cc1cccs1)N[C@@H]1C(=O)N2C(C(=O)[O-])=C(C[n+]3ccccc3)CS[C@H]12`, the Potency result in test [1], in [2], in test [3], in test [4], in test [5] and in test [6] was “inactive” throughout. Moreover, the Potency entry (in test [7]; in test [8]; in test [9]; with Aromatase (Homo sapiens)) was “inactive” throughout.
As to `CN1CCN(C(c2ccccc2)c2ccc(Cl)cc2)CC1` (stereo unspecified), the Potency in [1] was 5.69 µM (active); in [2], 10.1 µM (active). The Potency entry in [3], in [4], in [5], in [6], in [7] and in test [8] was “inactive” in each case. Further, the Potency entry (in test [9]; with Aromatase (Homo sapiens)) was “inactive” in each case.
Regarding `CC(=O)O[C@H]1C[C@@]2(C)[C@@H](C[C@@H](O)[C@H]3[C@@]4(C)CC[C@@H](O)[C@@H](C)[C@@H]4CC[C@@]32C)/C1=C(\CCC=C(C)C)C(=O)O`, the Potency result in [1], in test [2], in test [3], in test [4], in test [5] and in test [6] was “inactive” in each case. For the same compound, the Potency result (in test [7]; in test [8]; in test [9]; in the test with Aromatase (Homo sapiens)) was “inactive” in each case.
For the compound `O=C1c2ccccc2C(=O)C1c1ccc(Cl)cc1`, the Potency entry in [1], in test [2], in test [3], in test [4], in [5] and in [6] was “inactive” in each case. The Potency entry (in test [7]; in [8]; with Aromatase (Homo sapiens)) was “inactive” throughout.
`CO[C@@H]1[C@@H](O[C@@H]2O[C@H](C)[C@@H](O[C@H]3C[C@@](C)(O)[C@@H](OC(=O)CC(C)C)[C@H](C)O3)[C@H](N(C)C)[C@H]2O)[C@@H](CC=O)C[C@@H](C)[C@@H](O)/C=C/C=C/C[C@@H](C)OC(=O)C[C@H]1O`: the Potency result in test [1], in [2], in test [3], in test [4], in test [5] and in test [6] was “inactive” throughout. In addition, the Potency entry (in [8]; in test [9]; with Aromatase (Homo sapiens)) was “inactive” each time. For the same compound, the Potency in test [7] was 13.3 µM (active).
Turning to `O=S(=O)(O)Oc1ccc(C(c2ccc(OS(=O)(=O)O)cc2)c2ccccn2)cc1`, the Potency entry in test [1], in test [2], in [3], in test [4], in test [5] and in test [6] was “inactive” in each case. In addition, the Potency result (in [7]; in test [8]; in the test with Aromatase (Homo sapiens)) was “inactive” each time.
On to `NCc1ccccc1CC(=O)N[C@@H]1C(=O)N2C(C(=O)O)=C(CSc3nnnn3CC(=O)O)CS[C@H]12`, for which the Potency entry in [1], in [2], in test [3], in [4], in test [5] and in test [6] was “inactive” throughout. Further, the Potency entry (in [7]; in [8]; in test [9]; with Aromatase (Homo sapiens)) was “inactive” in each case.
In the case of `CCN1C(=O)NC(c2ccccc2)C1=O` (stereo unspecified), the Potency entry in test [1], in [2], in test [3], in test [4], in [5] and in test [6] was “inactive” each time. In addition, the Potency result (in [7]; in test [8]; in [9]; in the test with Aromatase (Homo sapiens)) was “inactive” throughout.
As for `CCC(C)[C@@H](N)C(=O)O` (stereo partly specified), the Potency result in test [1], in test [2], in test [3], in [4], in [5] and in test [6] was “inactive” each time. The Potency entry (in test [7]; in [8]; in test [9]; with Aromatase (Homo sapiens)) was “inactive” throughout.
Consider `C=CCSSSCC=C`, for which the Potency result in test [1], in test [2], in test [3], in test [4], in test [5] and in test [6] was “inactive” throughout. In addition, the Potency entry (in [8]; in [9]; with Aromatase (Homo sapiens)) was “inactive” in each case. Also, in test [7], the Potency was 29.8 µM (active).
With `CCCOc1cc(N)ccc1C(=O)OCCN(CC)CC`, the Potency result in test [1], in [2], in test [3], in test [4], in test [5] and in test [6] was “inactive” throughout. Further, the Potency entry (in test [7]; in [8]; with Aromatase (Homo sapiens)) was “inactive” each time.
Regarding `CCCC(CCC)C(N)=O`, the Potency entry in test [1], in [2], in test [3], in test [4], in test [5] and in test [6] was “inactive” throughout. The Potency result (in [7]; in [8]; with Aromatase (Homo sapiens)) was “inactive” throughout.
As for `CCN(CC)CCOC(=O)c1cccnc1`, the Potency entry in test [1], in test [2], in test [3], in [4], in test [5] and in [6] was “inactive” in each case. Further, the Potency entry (in test [7]; in test [8]; in [9]; with Aromatase (Homo sapiens)) was “inactive” in each case.
On to `O=C(O)C1=C(CSc2nnnn2CS(=O)(=O)O)CS[C@@H]2[C@H](NC(=O)[C@H](O)c3ccccc3)C(=O)N12`, for which the Potency result in [1], in test [2], in [3], in [4], in [5] and in test [6] was “inactive” in each case. For the same compound, the Potency result (in test [8]; in [9]; with Aromatase (Homo sapiens)) was “inactive” throughout. Besides, the Potency in test [7] was 37.6 µM (active).
As to `O=C(CCCCCCCCCCCCC1CCCC1)Nc1ccc(S(=O)(=O)c2ccc(NC(=O)CCCCCCCCCCCCC3CCCC3)cc2)cc1`, the Potency result in [1], in test [2], in test [3], in [4], in test [5] and in test [6] was “inactive” in each case. The Potency entry (in test [7]; in test [8]; in [9]; with Aromatase (Homo sapiens)) was “inactive” each time.
`COc1ccc(C2(C#N)CCC(C(=O)O)CC2)cc1OC1CCCC1` (stereo unspecified): the Potency result in test [1], in test [2], in test [3], in [4], in test [5] and in test [6] was “inactive” in each case. In addition, the Potency entry (in test [8]; in test [9]; in the test with Aromatase (Homo sapiens)) was “inactive” throughout. For the same compound, the Potency in test [7] is 29.8 µM (active).
Take `NCCC(=O)[N-][C@@H](Cc1cnc[nH]1)C(=O)O.[Zn]`: the Potency result in [1], in test [2], in [3], in test [4], in [5] and in test [6] was “inactive” each time. Also, the Potency result (in test [7]; in test [9]; with Aromatase (Homo sapiens)) was “inactive” throughout.
For `CCCC(=O)N1CCCN(c2nc(N)c3cc(OC)c(OC)cc3n2)CC1`, the Potency result in [1], in test [2], in test [3], in [4], in test [5] and in test [6] was “inactive” throughout. Besides, the Potency result (in test [8]; in test [9]; in the test with Aromatase (Homo sapiens)) was “inactive” in each case.
`CCOC(=O)O[C@]1(C(=O)COC(=O)CC)CC[C@H]2[C@@H]3CCC4=CC(=O)C=C[C@]4(C)[C@H]3[C@@H](O)C[C@@]21C`: the Potency entry in [1], in test [2], in test [3], in test [4], in [5] and in test [6] was “inactive” in each case. The Potency result (in [7]; in test [9]; in the test with Aromatase (Homo sapiens)) was “inactive” each time.
For the compound `Nc1ncnc(Nc2ccc(Cl)cc2)n1`, the Potency entry in test [1], in test [2], in test [3], in test [4], in test [5] and in test [6] was “inactive” each time. Besides, the Potency result with Aromatase (Homo sapiens) is “inactive”. For the same compound, the Potency in test [7] is 23.7 µM (active).

The record behind these values is PubChem BioAssay (Tox21).
